# Experimental data as given in PubChem BioAssay (EPA / NIEHS).
# Records with an inconclusive call do not appear. Calls of active or inactive are those of the source. The calls were made as follows: active = hit-call score of the fitted dose curve at least 0.9, where 1 is the maximum; inconclusive = response in the unintended direction; inactive = score below 0.9.
# Read-out: ABC Transporter (ABCB11), ABCB11 (gene 8647)
# Experiment: CLD_ABCB11_6hr: CellzDirect (CLD) Gene Expression Assay for ABC Transporter (ABCB11) at 6 hours (AID 2283675);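 also: hits raise ABCB11 mRNA level so AC50 marks induction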
# Experimental: CLD_6hr is a cell-based, multiplexed-readout assay that uses hepatocyte, a human liver primary cell, with measurements taken at 6 hours after chemical dosing in a 96-well plate.CLD_ABCB11_6hr is one of 16 assay component(s) measured or calculated from the CLD_6hr assay. It is designed to make measurements of mRNA induction, a form of inducible reporter, as detected with chemiluminescence signals by Quantitative Nuclease Protection Assay (qNPA) technology.Data from the assay component CLD_ABCB11_6hr was analyzed at the endpoint, CLD_ABCB11_6hr, in the positive analysis fitting direction relative to DMSO as the negative control and baseline of activity. Using a type of inducible reporter, gain-of-signal activity can be used to understand changes in the reporter gene as they relate to the gene ABCB11. Furthermore, this assay endpoint can be referred to as a primary readout. To generalize the intended target to other relatable targets, this assay endpoint is annotated to the transporter intended target family, where subfamily is ABC transporter.
# Human hepatocyte cultures were treated daily for two consecutive days with fresh dosing solutions containing appropriate concentrations of the 320 ToxCast chemicals (chemical identities were blinded to CellzDirect and other ToxCast collaborators), vehicle control (0.2% DMSO), and positive control inducers as summarized in Table 1. Due to the large number of treatment groups and chemicals examined, the ToxCast chemicals were divided into two groups (spanning two independent cultures of hepatocytes from separate donor preparations (Hu778: ToxCast plates 1 and 2; Hu776: ToxCast plates 3 and 4). Each preparation of human hepatocyte cultures was treated with respective vehicle control, medium only control, set of six positive controls/reference chemicals for the five hepatic receptor pathways, and a subset of eight of the ToxCast chemicals (indoxacarb, pyrithiobac-sodium, norflurazon, cyhalofop-butyl, methomyl, thiram, acetochlor, and propiconazole). These replicate data, coupled with internal replicates designed within the blinded ToxCast chemical library, provided additional data to evaluate interindividual differences between hepatocyte preparations and their potential impact on chemical profiles.Cell morphology and integrity were evaluated using phase-contrast microscopy as an indicator of hepatocyte cell health (Tyson & Green, 1987). Cultures for each treatment group (i.e., media, vehicle [0.2% DMSO], positive control inducers [multiple concentrations], and the ToxCast chemicals [multiple concentrations]) were observed and cell morphology was assessed relative to vehicle control cultures at each harvest time point (0, 6, 24, or 48 h). […] Images were evaluated at the conclusion of the study to assess changes in cell integrity and account for the effects of chemical exposure on uncharacteristic changes in concentration-dependent gene expression profiles. The results from these determinations of apparent cytotoxicity were annotated (yes/no) alongside the corresponding qNPA data for reference.At the conclusion of each treatment period, hepatocyte cultures (96-well) were washed with 1 volume of HBSS, lysed by addition of 25 ul ArrayPlate lysis buffer (HTG, Tucson, AZ), and 70 ul/well of Denaturation Oil, denatured by incubation at 95C for 10 min, and frozen at approximately -70C until analysis by nuclease protection assay (qNPA) (Roberts et al., 2007). For qNPA analysis, cell lysates were thawed at 50C for approximately 30 min, qNPA probes were added, and samples were incubated at 95C for 10 min to begin the detection process by denaturing the target RNA, dissociating the duplexes and secondary structure hybridization. At the conclusion of the hybridization period, S1 nuclease reagent was added to each sample to digest all nonprotected nucleotides at 50C for 60-90 min. […]
row,SMILES,outcome
1,CC(C)(c1ccc(O)cc1)c1ccc(O)cc1,inactive
2,CCCCC(CC)COC(=O)c1ccccc1C(=O)O (centres undefined),inactive
3,CCCOC(=O)NCCCN(C)C,inactive
4,S=C(S)NCCNC(=S)S.[Mn+2].[S-]C([S-])=NCCN=C([S-])[S-].[Zn+2],inactive
5,CCCOC(=O)c1ccc(C(=O)OCCC)nc1,inactive
6,COc1nc(C)nc(NC(=O)NS(=O)(=O)c2ccccc2OCCCl)n1,inactive
7,CN(C)C(=O)Nc1ccc(Cl)c(Cl)c1,inactive
8,OB(O)O,inactive
9,CCC(C)OC(=O)N1CCCCC1CCO (centres undefined),inactive
10,Oc1ccc(C(c2ccc(O)cc2)C(Cl)(Cl)Cl)cc1,inactive
11,COC(=O)c1ccc(I)cc1S(=O)(=O)NC(=O)Nc1nc(C)nc(OC)n1,inactive
12,COC(=O)c1ccccc1S(=O)(=O)NC(=O)Nc1nc(OC(F)F)cc(OC(F)F)n1,inactive
13,c1ccc(Nc2ccccc2)cc1,inactive
14,CCSC(=O)N(CC(C)C)CC(C)C,inactive
15,CCC(O)=C1C(=O)CC(C(=O)O)CC1=O (centres undefined),inactive
16,CC1(C)C(C=C(Cl)Cl)C1C(=O)OCc1cccc(Oc2ccccc2)c1 (centres undefined),inactive
17,CCCCC(CC)CN1C(=O)C2C3C=CC(C3)C2C1=O (centres undefined),inactive

row,SMILES,outcome
1,C#CCOC(=O)[C@@H](C)Oc1ccc(Oc2ncc(Cl)cc2F)cc1,inactive
2,O=C(Nc1ccc([N+](=O)[O-])cc1Cl)c1cc(Cl)ccc1O,inactive
3,COC(=O)c1cccc(C)c1S(=O)(=O)NC(=O)Nc1nc(OCC(F)(F)F)nc(N(C)C)n1,inactive
4,S=C([S-])NCCNC(=S)[S-].[Mn+2],inactive
5,CCOC(=O)[C@H](C)Oc1ccc(Oc2nc3ccc(Cl)cc3o2)cc1,inactive
6,COC(=O)c1ccccc1C(=O)O,inactive
7,N#CSCSc1nc2ccccc2s1,inactive
8,CCCCOC(=O)C(C)Oc1ccc(Oc2ccc(C(F)(F)F)cn2)cc1 (centres undefined),inactive
9,CCOC(=O)NCCOc1ccc(Oc2ccccc2)cc1,inactive
10,CCCCCOC(=O)COc1cc(N2C(=O)C3=C(CCCC3)C2=O)c(F)cc1Cl,inactive
11,CSC(=O)c1cccc2nnsc12,inactive
12,CCNc1nc(N)nc(Cl)n1,inactive
13,CCN(Cc1c(F)cccc1Cl)c1c([N+](=O)[O-])cc(C(F)(F)F)cc1[N+](=O)[O-],inactive
14,CCCN(CCC)c1c([N+](=O)[O-])cc(C(F)(F)F)c(N)c1[N+](=O)[O-],inactive
15,COc1c(Cl)ccc(Cl)c1C(=O)O,inactive
16,CCOC(=O)C(C)Oc1ccc(Oc2nc3ccc(Cl)cc3o2)cc1 (centres undefined),inactive
17,CCCCOC(=O)[C@@H](C)Oc1ccc(Oc2ccc(C(F)(F)F)cn2)cc1,inactive
